53 compounds from PubChem BioAssay AID504339 (National Center for Advancing Translational Sciences (NCATS), 2011) can be followed below.

Molecules are shown by their SMILES. The whole screen tested about 390,000 compounds, of which about 17,000 (4.4%) were called active. Entries that show only a call come without a potency. Not shown: some 8% with an inconclusive outcome. This is one part of a sample in which actives are shown more often than they occur. Values without a mark were called inactive. Calls come from the whole dose curve; as a rule, active = well fitted inhibition curve with a large enough effect; inconclusive = small, poorly fitted or top-dose-only effect; inactive = no such curve, though single readings can be large or run the other way.
Potency is the fitted concentration of half-maximal effect.

Chain of Lysine-specific demethylase 4A (Homo sapiens) (O75164 whole entry, looked up, the tested form may be a part): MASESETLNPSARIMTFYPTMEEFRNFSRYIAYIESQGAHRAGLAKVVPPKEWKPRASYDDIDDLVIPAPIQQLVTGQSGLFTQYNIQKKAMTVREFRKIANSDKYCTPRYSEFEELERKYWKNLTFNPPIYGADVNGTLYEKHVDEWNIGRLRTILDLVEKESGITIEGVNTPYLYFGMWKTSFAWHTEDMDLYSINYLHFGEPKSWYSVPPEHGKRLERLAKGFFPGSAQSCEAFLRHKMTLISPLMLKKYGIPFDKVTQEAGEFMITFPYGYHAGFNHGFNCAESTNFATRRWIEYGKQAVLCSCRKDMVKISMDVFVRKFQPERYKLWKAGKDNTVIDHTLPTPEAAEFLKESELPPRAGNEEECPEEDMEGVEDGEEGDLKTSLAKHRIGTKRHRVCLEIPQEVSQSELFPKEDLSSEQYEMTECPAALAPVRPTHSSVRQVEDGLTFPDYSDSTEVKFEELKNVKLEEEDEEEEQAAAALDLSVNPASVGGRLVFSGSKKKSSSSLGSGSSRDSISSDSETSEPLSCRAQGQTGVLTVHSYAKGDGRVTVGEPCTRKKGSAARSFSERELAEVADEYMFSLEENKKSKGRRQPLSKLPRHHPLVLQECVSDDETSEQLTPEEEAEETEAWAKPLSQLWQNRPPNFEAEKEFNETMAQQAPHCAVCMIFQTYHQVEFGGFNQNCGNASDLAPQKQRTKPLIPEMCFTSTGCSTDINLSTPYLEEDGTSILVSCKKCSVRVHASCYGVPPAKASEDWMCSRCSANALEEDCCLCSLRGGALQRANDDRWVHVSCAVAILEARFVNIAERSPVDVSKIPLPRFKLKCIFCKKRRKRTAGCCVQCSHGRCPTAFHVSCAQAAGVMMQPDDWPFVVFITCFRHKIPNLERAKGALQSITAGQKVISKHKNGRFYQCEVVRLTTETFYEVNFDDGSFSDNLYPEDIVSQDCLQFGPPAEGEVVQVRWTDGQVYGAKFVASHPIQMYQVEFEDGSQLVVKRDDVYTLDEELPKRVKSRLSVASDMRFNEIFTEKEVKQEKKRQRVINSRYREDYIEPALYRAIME

The assay concerns the target Lysine-specific demethylase 4A (Homo sapiens) (UniProt O75164). Description: qHTS Assay for Inhibitors of JMJD2A-Tudor Domain. Note: nearly all actives have a fitted effect of over 50% in size. The conditions noted are these: AlphaScreen JMJD2A-Tudor / H3K4me3 peptide binding; series mostly up to 114 µM. An excerpt: JMJD2A is a jumonji-domain-containing lysine demethylase that uses Fe(II) together with 2-OG to effect oxidative demethylation of histones. Methylation is one of many […] modification that affect epigenetic transcription. […] It is proposed that the functions of JmjD2A binding to the histones, is to maintain marks after they are installed and to spread the modifications by […], establishing a self-propagating cycle for rapid methylation over a large area of chromatin. […] Thus, small molecule targeting of the JMJD2A-tudor domain interaction with its target methylhistone mark is expected to enable sophisticated experiments probing the fine regulatory pathways leading to selective demethylation of a given methyllysine locus based on the methylation state of adjacent histone marks. A quantitative high throughput AlphaScreen has been developed to identify small molecule inhibitors based on a protocol published by NCGC and SGC [4].
Although AlphaScreen has significant advantages with its utility in a variety of epigenetic target assays, the primary screening data provided in this deposition should be used with caution due to the prevalence of screening artifacts. The top compound concentration tested was high (>100uM) in this assay, which increases number of actives and potential artifacts. An AlphaScreen counterscreen is highly recommended to be run against any putative actives to eliminate non-specific artifacts. Alternatively, one can use other AlphaScreen assays in PubChem to filter out promiscuous hits.
[1] Lee, J. et al. Distinct binding modes specify the recognition of methylated histone H3K4 and H4K20 by JMJD2A-tudor. Nat Struct Mol Biol. 15(1); 109-11. 2008. PMID: 18084306
[2] Yasgar, et al. Compound Management for Quantitative High-Throughput Screening. JALA. 2008 Apr;13(2):79-89. PMID: 18496600
[3] Inglese, et al. Quantitative high-throughput screening: a titration-based approach that efficiently identifies biological activities in large chemical libraries. Proc Natl Acad Sci. 1;103(31):11473-8. 2006. PMID: 16864780
[4] Quinn et al. A homogeneous method for investigation of methyl-dependent protein-protein interactions in epigenetics. Nucleic Acids Res., 38(2):e11. 2010. PMID: […]
[5] Baell,Holloway. New substructure filters for removal of pan assay interference compounds (PAINS) from screening libraries and for their exclusion in bioassays. J Med Chem. 53(7):2719-40. 2010. PMID: 20131845
NIH Molecular Libraries Probe Production Network [MLPCN]
NIH Chemical Genomics Center [NCGC]
Structural Genomics Consortium (SGC)
To each well of a 1,536w plate, 2ul of JMJD2A-Tudor (final 100nM) and 1ul biotinylated histone peptide methylated at Lys4 [b-H3(1-18)K4me3] (final 50nM) were added in 1x PBS buffer, pH 7.4, containing 0.01% Tween-20, using a nanoliter dispenser. Formation of a protein-peptide complex proceeded at room temperature for 30 min. A Kalypsys pin-tool transferred 23nl of library compound solution in DMSO to each well. Following a 30 min incubation of the protein-peptide complex with compounds at room temperature, a mixture of 40 µg/mL each streptavidin-coated donor and nickel chelate acceptor AlphaScreen beads (final 10 µg/mL) was added in a 1ul dispense for a final volume of 4ul, followed by a brief centrifugation (1000 rpm, 1 min). Plates were incubated protected from the light for 20 min at room temperature. Microplates were then read on an EnVision multilabel plate reader using the 1,536 plate HTS AlphaScreen aperture (excitation time 80 ms, measurement time 240 ms).
(In qHTS, concentration-response curves come from the screen itself.)
In the case of `COc1ccc(C(=O)CSc2nccc(=O)[nH]2)cc1`, the Potency result was “inactive”.
The same measure for `CCOc1cc(C=NNC(=O)CCCC(=O)NN=Cc2ccc(O)c(OCC)c2)ccc1O`: “inactive”; for `Cc1cccc(C(=O)Nc2ccc(-c3nc4ncccc4o3)cc2C)c1`: “inactive”; for `COc1ccc(S(=O)(=O)NCC(c2ccco2)N2CCOCC2)cc1` (stereo not drawn): “inactive”.
For `Cc1ccc2oc(=O)c3cnn(CC(=O)N4CCN(c5cccc(Cl)c5)CC4)c3c2c1`, the Potency result was “inactive”.
The value for `O=C1CCc2cc(S(=O)(=O)Nc3cccc(Oc4ccccc4)c3)ccc2N1` was “inactive”; that for `CCCCOC(=O)CSc1ncnc2sc3c(c12)CCC(C)C3` (stereo not drawn) was “inactive”.
For the compound `CN1/C(=C\C=C2\N=C(c3ccc(F)cc3)OC2=O)C(C)(C)c2ccccc21`, the Potency was 56.2 µM (active).
Take `CC(C)(C)CN1C(=O)C(=O)NC[C@H]1Cc1cccc2ccccc12`: the Potency result was “inactive”.
For `COc1ccccc1-c1noc(-c2ccc(NCc3ccccc3)c([N+](=O)[O-])c2)n1`, the Potency result was “inactive”.
As to `COc1ccc(NC(=O)CSC2=Nc3ccccc3C3=NC(CC(=O)NCc4ccccc4OC)C(=O)N23)cc1Cl` (stereo not drawn), the Potency result is “inactive”.
Regarding `CCOc1ccc(NC(=O)c2cn(C3CCCCC3)c(=O)c3c2c2ccccc2n3C)cc1`, the Potency result is “inactive”.
As for `Fc1ccccc1Oc1ncnc2c1oc1ccccc12`, the Potency result is “inactive”.
Turning to `Cc1ccc2cccc(NC(=O)C(C)Oc3ccc(C)c(C)c3)c2n1` (stereo not drawn), the Potency entry was “inactive”.
As for `COc1ccc(OC)c(NC(=O)CN2CCCN(Cc3cc(C)ccc3C)S2(=O)=O)c1`, the Potency result was “inactive”.
As to `Cc1ccc(S(=O)(=O)c2cn(Cc3ccccc3)c3cc(N4CCCC4)c(F)cc3c2=O)c(C)c1`, the Potency entry is “inactive”.
On to `CCOc1ccccc1NC(=O)C1CCCN(S(=O)(=O)c2cn(C)cn2)C1` (stereo not drawn), for which the Potency entry is “inactive”.
Regarding `COc1ccc(CCOC2OC(CO)C(OC(=O)/C=C/c3ccc(O)c(OC)c3)C(O[C@H]3O[C@@H](C)[C@H](O)[C@@H](O)[C@H]3O)C2O)cc1O` (stereo partly drawn), the Potency result was “inactive”.
Take `CCC(=O)N1CCc2cc(S(=O)(=O)NC(C(=O)NCCc3ccc(C)cc3)C(C)C)ccc21` (stereo not drawn): the Potency result is “inactive”.
`COc1ccc(OC)c(CNC(=O)c2c3c(nc4ccccc24)C(=O)N(C2CCCCC2)C3)c1`: the Potency result is “inactive”.
The value for `COC(=O)c1c(NC(=O)c2cc(=O)c3c(C)cc(C)cc3o2)sc2c1CCCC2` was “inactive”.
Turning to `CC(C)c1ccc(OCC(=O)N(Cc2ccc(N(C)C)cc2)C2CCS(=O)(=O)C2)cc1` (stereo not drawn), the Potency was 44.7 µM (active).
For the compound `CN(Cc1ccccc1)S(=O)(=O)c1ccc(F)c(C(=O)Nc2cccc(Cl)c2Cl)c1`, the Potency result was “inactive”.
Consider `CCCNC(=O)C1CCC(Cn2c(=O)c3sccc3n(Cc3ccccc3F)c2=O)CC1` (stereo not drawn), for which the Potency entry is “inactive”.
As to `COc1ccc(/C(O)=C2\C(=O)C(=O)N(Cc3ccco3)C2c2ccc(OC)cc2OC)cc1` (stereo not drawn), the Potency is 20 µM (active).
The same measure for `Cn1cnnc1SCC(=O)Nc1ccc(N2CCOCC2)cc1`: “inactive”; for `Cc1cc2oc(C(=O)N(Cc3ccc(Cl)cc3)Cc3ccco3)c(C)c2cc1Cl`: “inactive”.
As for `Cc1nnc(OCC(=O)NCCC2=CCCCC2)c2ccccc12`, the Potency result is “inactive”.
With `O=C1CC(c2ccccc2)=NN1c1ccc([N+](=O)[O-])cc1`, the Potency was 39.8 µM (active).
Turning to `CC1CCCN(c2nc3c(S(=O)(=O)c4ccc(C(C)C)cc4)nnn3c3ccsc23)C1` (stereo not drawn), the Potency result was “inactive”.
With `Cc1ccc(Cc2nc3ccccc3nc2SCC(=O)Nc2cccc(C(F)(F)F)c2)cc1`, the Potency entry was “inactive”.
In the case of `COc1ccc(N2CCN(Cc3nc4c(c(=O)[nH]c(=O)n4C)n3Cc3ccc(Cl)cc3)CC2)cc1`, the Potency result is “inactive”.
The same measure for `COc1ccc(/C=C/C(=O)c2cc(Br)ccc(=O)c2O)cc1`: 31.6 µM (active); for `COc1ccccc1Nc1cc(C(=O)NCCCN(C)C2CCCCC2)c2ccccc2n1`: “inactive”.
For `CCOc1ccc(CN2CCCN(C)CC2)cc1`, the Potency is 3.55 µM (active).
For `CC(C)c1ccc(C2C(C#N)=C(N)Oc3c2oc(CO)cc3=O)cc1` (stereo not drawn), the Potency entry was “inactive”.
Consider `O=C(CN1C(=O)c2ccc([N+](=O)[O-])cc2C1=O)Nc1nnc(C2CC2)s1`, for which the Potency was 79.4 µM (active).
Consider `Cc1ccc(NC(=O)CSc2nc3c([nH]c4ccccc43)c(=O)n2-c2ccccc2)cc1Cl`, for which the Potency result is “inactive”.
The value for `Cc1ccc(-c2cn3cc(C)ccc3n2)cc1` was “inactive”; that for `CC(CN1CCC(n2nccc2NC(=O)C2CCCC2)CC1)c1ccccc1` (stereo not drawn) was “inactive”.
With `Cc1ccc(-c2nc(Cn3c(=O)cc(-c4ccccc4)c4c(C)nn(C)c43)c(C)o2)cc1`, the Potency result was “inactive”.
With `COc1ccc(C2/C=C\CN(Cc3ccco3)C(C)C(=O)N2Cc2ccc(F)cc2)cc1` (stereo not drawn), the Potency entry was “inactive”.
Regarding `CC(C)CCNc1nc(N2CCCC2)c2c(c1C#N)CCN(C)C2`, the Potency was 44.7 µM (active).
With `CC(=O)Nc1cccc(/C(C)=N/NC(=O)c2c(-c3ccccc3Cl)noc2C)c1`, the Potency entry is “inactive”.
As for `Cc1c(Cl)cccc1NC(=O)CCS(=O)(=O)c1ccc2c(c1)oc(=O)n2C`, the Potency result is “inactive”.
The value for `S=c1[nH]nc(-c2ccco2)n1/N=C/c1ccc(Br)s1` was 28.2 µM (active); that for `COc1ccc(S(=O)(=O)c2c(Nc3ccc(C)cc3)sc(C(=O)c3ccc(C)cc3)c2N)cc1` was “inactive”.
Regarding `COc1ccc2oc(-c3ccc(C)c(NC(=O)c4sc5ccccc5c4Cl)c3)nc2c1`, the Potency entry was “inactive”.
As to `Cc1ccc(S(=O)(=O)N2CCCC(C(=O)N3CCN(C)CC3)C2)cc1` (stereo not drawn), the Potency was 2.82 µM (active).
Take `COc1cc(/C=C2/C(=O)NN(c3cccc(Cl)c3)C2=O)cc(Br)c1O`: the Potency is 44.7 µM (active).
Take `CCOc1ccc(S(=O)(=O)NCCCn2ccnc2)cc1NC(C)=O`: the Potency entry was “inactive”.
As for `COc1ccc(N2CCN(C(=O)c3c(C)oc4nc(C)nc(N5CCCC5)c34)CC2)cc1`, the Potency entry is “inactive”.
Turning to `COc1ccc(-c2nn(-c3ccccc3)cc2CN2CCCO2)c(F)c1`, the Potency result was “inactive”.
